Results as given in PubChem BioAssay (NCI).
About 83,000 compounds went through this panel and 20% of them were active in at least one assay; those are over-represented in the sample as a whole.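 Single-dose data. Exposure time 48 hours. Values below 10 considered active.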 Unmarked numbers belong to inactive results. Calls of active or inactive are those of the source.

Columns and labels:
Assay in all cases: NCI-60 one-dose screen, 48 h (100 = growth as untreated, 0 = no growth, -100 = all killed)
Settings in all cases: 10 µM unless noted
[1] = tested on: NCI-H23 lung
[2] = tested on: NCI-H322M lung
[3] = tested on: HOP-62 NSCLC
[4] = tested on: NCI-H460 lung
[5] = tested on: HOP-92 NSCLC
[6] = tested on: NCI-H522 lung
[7] = tested on: A549/ATCC NSCLC
[8] = tested on: 786-0 renal
[9] = tested on: COLO 205 colon
[10] = tested on: DU-145 prostate

| SMILES | growth [1] | growth [2] | growth [3] | growth [4] | growth [5] | growth [6] | growth [7] | growth [8] | growth [9] | growth [10] |
| --- | --- | --- | --- | --- | --- | --- | --- | --- | --- | --- |
| O=C(Cc1ccccc1)NC(c1ccc(Cl)cc1)c1c(O)ccc2ccccc12 (stereo not given) | 4.5% (active) | 15.4% | 30.9% | 5.44% (active) | -19.9% (active) | -8.23% (active) | 9.06% (active) | 26% | -38.6% (active) | 33.6% |
| COc1cc(OC)cc(N2C(=O)N(Cc3ccc(C(C)(C)C)cc3)c3ccccc3S2(=O)=O)c1 | 82.8% | 83.3% | 95.2% | 93.9% | 56.1% | 76.9% | 93.3% | 73.7% | 83.6% | 96.2% |
| COC(=O)/C(CCC=C(C)C)=C1\[C@@H](OC(C)=O)C[C@@]2(C)[C@H]1CC(=O)[C@H]1[C@@]3(C)CC[C@H](NCc4ccccc4)[C@@H](C)[C@@H]3CC[C@@]12C | 93.4% | 103% | 87.3% | 88.8% | 49.7% | 108% | 81.7% | 65.9% | 60% | 96.5% |
| COc1cccc(C(=O)NC(c2ccc(C)cc2)c2cc(Cl)c3cccnc3c2O)c1 (stereo not given) | 28.7% | 9.1% (active) | 9.9% (active) | 0.0612% (active) | 31.8% | 9.38% (active) | 6.84% (active) | 6.38% (active) | 14.4% | 15.3% |
| Cc1cc(Br)c(N)c(Br)c1 | 97% | 105% | 87.9% | 104% | 106% | 86.3% | 73.3% | 93.3% | 106% | 108% |
| Cc1cc(Nc2ccc(OCc3ccccc3)cc2)nc2cc(O)ccc12 | 55% | 76.2% | 57.7% | 47.2% | 15.8% | 53.2% | 66.6% | 72.2% | 21.9% | 86.4% |
| COc1ccc(/C=C2\NC(=O)NC2=O)cc1O | 98.1% | 109% | 108% | 98.4% | 89.2% | 98% | 99.1% | 97.8% | 117% | 116% |
| CCCSC1=NC2C(N(CC)C(=O)N2CC)N1/N=C/C=C/c1ccccc1[N+](=O)[O-] (stereo not given) | 46.5% | 57.5% | 49.8% | 5.1% (active) | 102% | 0.595% (active) | 35.8% | 33.4% | 0.744% (active) | 19.8% |
| O=C1/C(=C/c2cccc(O)c2)COc2ccc(O)cc21 | 86.5% | 98.2% | 103% | 76.3% | 104% | 36.6% | 103% | 82.1% | 102% | 80.5% |
| COc1ccc(-c2nsc3c2NC(=O)CC3c2cccc(OC)c2)cc1 (stereo not given) | 43.3% | 57% | 39.1% | 17.6% | 49.9% | 25.5% | 37.1% | 49.6% | -11.7% (active) | 13.7% |
| C#CCn1cc(C=C2C(=O)NC(=O)NC2=O)c2cc(Cl)ccc21 | 90.5% | 87.6% | 95.5% | 63.1% | 88.7% | 71.7% | 96.1% | 106% | 123% | 87.6% |
| COc1cc2cc3c(=O)n4c(cc5cc(OC)ncc54)c(=O)n3c2cn1 | 101% | 97.4% | 95.3% | 107% | 114% | 99.2% | 102% | 99.1% | 114% | 106% |
| CC[C@]1(O)C[C@@H]2CN(CCc3c([nH]c4ccccc34)[C@@](C(=O)OC)(c3cc4c(cc3OC)N(C)[C@H]3[C@@](O)(C(=O)OC)[C@H](OC(C)=O)[C@]5(CC)C=CCN6CC[C@]43[C@@H]65)C2)C1 | 26.8% | 39.9% | 35% | 4.41% (active) | -9.28% (active) | 4.5% (active) | 17.8% | 9.87% (active) | -10.8% (active) | -7.13% (active) |
| Cn1c2c(c(=O)[nH]c1=O)NC1=C(C(=O)c3ccccc31)C1(C=C(O)c3ccccc31)N2 (stereo not given) | 109% | 113% | 101% | 111% | 75.7% | 99.9% | 102% | 97.7% | 121% | 89% |
| Cc1cc2c(c(C)c1Cl)C(=O)/C(=C/c1cccc([N+](=O)[O-])c1)O2 | 90.3% | 98.7% | 107% | 101% | 114% | 80.6% | 89.6% | 101% | 123% | 104% |
| COc1ccc(OC)c(NC(=O)/C(C#N)=C/c2ccco2)c1 | 96.6% | 99.8% | 90.8% | 107% | 51.1% | 45.5% | 93.8% | 100% | 92.8% | 116% |
| Oc1[nH]c2ccccc2c1N=Nc1nnc2n1N=C(c1ccccc1)CS2 | 70% | 104% | 46.1% | 83.3% | 64.7% | 43.6% | 69.1% | 82% | 105% | 84.1% |
| CCCCCCc1cc2cc(-c3csc(/C=C/c4ccccc4)n3)c(=O)oc2cc1O | 54.5% | 63.9% | 34.9% | 17.7% | -3.21% (active) | -30.7% (active) | 28.7% | 30.1% | -93.5% (active) | 53.3% |
| CCOC(=O)C1=C(C)c2ccc(OC)c(OC)c2C1 | 91.8% | 99.2% | 88.5% | 118% | 79.2% | 78.6% | 87% | 81.4% | 113% | 115% |
| O=C(NC1CCN(Cc2ccccc2)CC1)c1cc2nc(-c3ccc(Cl)s3)cc(C(F)(F)F)n2n1 | 90.8% | 113% | 70.7% | 26.6% | 51.9% | -31.9% (active) | 81.9% | 102% | -48.6% (active) | 83.3% |
| O=S1(=O)N(Cc2ccccc2)[C@@H](Cc2ccccc2)C2O[C@H]2[C@H](Cc2ccccc2)N1Cc1ccccc1 (stereo not given in full) | 37.6% | 84.9% | 53.6% | 9.31% (active) | 114% | 49.3% | 44.1% | 40.6% | 61.8% | 34.3% |
| COc1ccc(-c2nnc(COc3ccc(C(=O)/C=C/c4ccco4)cc3)o2)cc1 | 92.1% | 86.6% | 75.8% | 78.5% | 88.4% | 91.8% | 87% | 50.9% | 44.7% | 61.6% |
| CCOc1ccc2c(c1)CN(Cc1ccc(Cl)cc1)CO2 | 80.8% | 69.1% | -7.93% (active) | 40.1% | 43.4% | 72.9% | 18.7% | 6.53% (active) | 76.7% | 38.3% |
| O=C(c1nc2ccccc2[nH]1)C1C(c2ccc([N+](=O)[O-])cc2)C2CC3CCCCC3N2[C@@]12C(=O)Nc1cc(Cl)ccc12 (stereo not given in full) | 26.2% | 47.6% | 41.3% | 11.2% | 20.1% | 34.7% | 18.5% | 38.5% | 22.2% | 51.3% |
| COc1cc2nc(-c3cnc(N(C)C)nc3)nc(NC3CCN(Cc4ccccc4)CC3)c2cc1OC | -33.8% (active) | -85.7% (active) | -70.4% (active) | -71.1% (active) | -76.8% (active) | -64.2% (active) | -66.3% (active) | -71% (active) | -82.5% (active) | -83.9% (active) |
| O=NN(Cc1cccnc1)C(=O)NC1CCCCC1 | 111% | 106% | 107% | 109% | 82.3% | 90.5% | 93.9% | 108% | 111% | 116% |
